We go through 54 compounds from PubChem BioAssay AID504651 (National Center for Advancing Translational Sciences (NCATS), 2011).

Structures are written as SMILES. Among all 360,000 compounds or so, about 130 (0.036%) were called active. Shown is part of a subset that was picked to be rich in actives. Values without a mark were called inactive. Rule as the data show it: active = potentiation above about 30%; inactive = the rest.

D(1A) dopamine receptor (Homo sapiens), sequence (P21728 whole entry, looked up): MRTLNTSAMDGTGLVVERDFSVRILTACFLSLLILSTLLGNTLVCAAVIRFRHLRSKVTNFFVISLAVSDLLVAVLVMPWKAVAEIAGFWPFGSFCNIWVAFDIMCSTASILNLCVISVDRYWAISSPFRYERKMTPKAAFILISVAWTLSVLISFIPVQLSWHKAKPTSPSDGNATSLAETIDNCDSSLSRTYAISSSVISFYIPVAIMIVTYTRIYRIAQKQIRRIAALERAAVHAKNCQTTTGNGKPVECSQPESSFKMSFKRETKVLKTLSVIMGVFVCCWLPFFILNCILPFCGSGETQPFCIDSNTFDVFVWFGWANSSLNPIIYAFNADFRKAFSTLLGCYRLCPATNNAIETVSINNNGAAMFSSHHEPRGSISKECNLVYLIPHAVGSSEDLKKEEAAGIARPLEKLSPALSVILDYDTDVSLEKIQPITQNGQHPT

The test has as its target D(1A) dopamine receptor (Homo sapiens) (UniProt P21728). Description: Potentiators of Human D1 Dopamine Receptor: qHTS. Also: 0% is about no effect. The settings on record: HEK293 TREx D1 cells, calcium flux, dopamine EC20 potentiation; at 10 µM; hits give high values.
As for `COc1cccc(CNC(=O)c2ccc3c(c2)N(Cc2ccc(C(F)(F)F)cc2)C(=O)c2ccccc2S3)c1OC`, the potentiation was -5.65%.

As to `Oc1ccc(Cl)cc1C1C=C(c2ccc3c(c2)OCO3)NC(c2ccc(F)c(Br)c2)N1` (centres undefined), the potentiation is 1.65%.

As for `CC1CCC2(CC1)N=C(c1ccccc1)C(=O)N2CC(=O)Nc1ccc(F)c(Cl)c1` (centres undefined), the potentiation was -3.15%.

As for `CCOc1ccc(S(=O)(=O)c2cn(Cc3ccc(OC)cc3)c3ccc(F)cc3c2=O)cc1`, the potentiation is -1.95%.

Regarding `CCOc1ccc(N2CC(C)Cn3c2nc2c3c(=O)n(Cc3c(F)cccc3Cl)c(=O)n2C)cc1` (centres undefined), the potentiation is 1.1%.

In the case of `Cc1nc2ccn(Cc3cccs3)c(=O)c2cc1C(=O)NCc1ccc(Cl)cc1`, the potentiation is -6.65%.

As to `Cc1c(C(=O)N2CCCC2)oc2c1-c1nn(CC(=O)NCc3ccc(OC(C)C)cc3)cc1CC2`, the potentiation is -0.75%.

Turning to `O=[S+]([O-])(c1ccc(OC(F)(F)F)cc1)N1CCN([S+](=O)([O-])c2ccc3c(c2)OCCO3)CC1`, the potentiation was 5.85%.

For `CCc1ccccc1NC(=O)c1ccc2nc(CCc3ccccc3)oc2c1`, the potentiation is 1%.

With `COc1ccc(-c2nc(Cn3c(=O)cc(C)c4c(C)nn(-c5ccccc5)c43)c(C)o2)c(OC)c1`, the potentiation was -4.4%.

As to `Cc1ccc(NC(=O)c2ccc(CN3CC(=O)N4CCCCC4C3=O)cc2)c(Cl)c1` (centres undefined), the potentiation is 1.5%.

For `COc1ccc(OC)c(NC(=O)CSc2nc3ccccc3nc2N2CCCCC2)c1`, the potentiation is -3.85%.

As to `Cc1cccc(C)c1-n1ncc(C(=O)NCCCN2CCCCC2)c1C1CCN(C(=O)OC(C)(C)C)CC1`, the potentiation was 31.8% (active).

Take `COc1cc(CN(CC2CCCO2)C(=O)c2ccccc2F)cc(OC)c1OC` (centres undefined): the potentiation is 5%.

`Cc1ccc(S(=O)(=O)N2CCc3cc(C(=O)Nc4ccc(Cl)cc4C)ccc32)cc1`: the potentiation was -2.8%.

Take `CCOc1ccc(C2C(C#N)=C(N)N(N(C)C)C3=C2C(=O)CCC3)cc1` (centres undefined): the potentiation is -0.15%.

With `COc1ccc(N2CCN(C(=O)c3c(C)oc4nc(C)nc(N5CCCC5)c34)CC2)cc1`, the potentiation was -1.55%.

`CCOc1ccc(-c2cc3nc(C4CCN(C(=O)OC(C)(C)C)CC4)c(C(=O)Nc4ccc(C(=O)OC)cc4)cn3n2)cc1`: the potentiation was -0.6%.

On to `CN1CCN(c2ccccc2NC(=O)COc2ccc(C3CCCCC3)cc2)CC1`, for which the potentiation is 37.7% (active).

Consider `Cc1onc(-c2ccc(F)cc2F)c1C(=O)Nc1cccc(C(F)(F)F)c1`, for which the potentiation is 0.65%.

`Cc1ccsc1CN(C(=O)c1oc2ccc(Br)cc2c1C)C1CCS(=O)(=O)C1` (centres undefined): the potentiation was 0.7%.

Regarding `Cn1nnnc1SCCCNCc1cccc(OCc2ccc(Cl)cc2)c1`, the potentiation is 0.9%.

Consider `CC(C)S(=O)(=O)c1oc(-c2ccc(F)cc2)nc1S(=O)(=O)c1ccc(F)cc1`, for which the potentiation is 3.35%.

With `CC1=C(c2ccc(C)c(C)c2)S(=O)(=O)NC1=NCc1ccccc1Cl`, the potentiation was -1.4%.

For `CCCCS(=O)(=O)c1oc(-c2cccs2)nc1S(=O)(=O)c1ccccc1`, the potentiation is -0.2%.

Regarding `COc1ccc(OCCCn2c(C3CC(=O)N(c4ccc(F)cc4)C3)nc3ccccc32)cc1` (centres undefined), the potentiation is -2%.

`COc1ccc(C2=NC(c3ccncc3)=Nc3ccc(Br)cc3N2)cc1`: the potentiation is 3.45%.

Regarding `O=S(=O)(c1ccc2c(c1)OCCCO2)N1CCN(S(=O)(=O)c2c(F)cccc2F)CC1`, the potentiation was -3.35%.

`Cc1ccc(C)c(Cn2c(=O)n(CCC(=O)NCc3ccc4c(c3)OCO4)c(=O)c3sccc32)c1`: the potentiation is 0.75%.

Turning to `Cc1ccc(NC(=O)c2oc3ccc(S(=O)(=O)N4CCCCC4)cc3c2C)cc1Cl`, the potentiation is 3.15%.

In the case of `Cc1c(Cl)cccc1NC(=O)c1noc2c1CCCC2`, the potentiation is 2.2%.

Turning to `COc1ccc(N2CCN(C(=O)[C@@H](NC(=O)c3cc(OC)cc(OC)c3)C(C)C)CC2)cc1`, the potentiation was -4.25%.

For the compound `Oc1ccc(Cl)cc1C1C=C(c2ccc3c(c2)OCO3)NC(c2c(F)cccc2Cl)N1` (centres undefined), the potentiation is -3.2%.

Consider `Cc1noc(C)c1-c1ccc2ncnc(NCc3ccc(F)c(F)c3)c2c1`, for which the potentiation is -4.15%.

As to `O=C(COc1ccc(Cl)cc1)N(Cc1ccco1)Cc1ccco1`, the potentiation was 1.05%.

Consider `CC(C)c1ccc(C2CC(=O)N3CN(C4CCCCC4)CSC3=C2C#N)cc1` (centres undefined), for which the potentiation was 9.05%.

Regarding `O=C1C(F)N([S+](=O)([O-])c2ccc3c(c2)OCCO3)CCN1[S+](=O)([O-])c1c(F)cccc1F` (centres undefined), the potentiation is 5.45%.

In the case of `Cn1nnnc1Sc1ncnc2scc(-c3ccccc3[N+](=O)[O-])c12`, the potentiation is 9.9%.

For `CC(C)(C)OC(=O)N1CCC(c2c(C(=O)N3CCc4ccccc4C3)cnn2-c2ccc(F)cc2)CC1`, the potentiation is -4.3%.

Regarding `CCN1CCN(c2cc(C)c3cc(NC(=O)c4cc(Cl)ccc4OC)ccc3n2)CC1`, the potentiation is -1.15%.

As to `CN(C)c1ccc(C(=O)NCC(=O)OC(C(=O)Nc2cc(C(F)(F)F)ccc2Cl)c2ccccc2)cc1` (centres undefined), the potentiation was -1.25%.

In the case of `Cc1cc(C)c(NC(=O)CSc2nc3nccnc3c(=O)n2CCc2c[nH]c3ccccc23)c(C)c1`, the potentiation is -2.8%.

On to `Cc1ccc(SCC(=O)Nc2ccc3oc(-c4ccccc4F)nc3c2)cc1`, for which the potentiation was -1.1%.

In the case of `Cc1cc2c(s1)c1cnn(Cc3c(F)cccc3Cl)c(=O)c1n2C`, the potentiation is -3.2%.

With `CCCS(=O)(=O)c1ncc(Cl)c(C(=O)Nc2scc(-c3ccccc3)c2C(=O)OCC)n1`, the potentiation was -3.7%.

For `Cc1ccc(OCC(=O)Nc2ccccc2C(=O)NC2CC2)cc1`, the potentiation was -0.15%.

Turning to `CCOc1ccc(N(Cc2ccccc2)C(=O)c2nc(S(C)(=O)=O)ncc2Cl)cc1`, the potentiation was -0.05%.

With `COc1ccc(Cl)cc1NC(=O)Cn1c(=O)c2ccccc2n2nncc12`, the potentiation was 1.65%.

`CCOc1ccccc1NC(=O)CSc1ncc(S(=O)(=O)c2ccc(C(C)(C)C)cc2)c(=O)[nH]1`: the potentiation is 2.25%.

Take `CC(C)CCN(C(=O)Nc1ccc(Cl)c(Cl)c1)C(C)c1cccs1` (centres undefined): the potentiation was -1.95%.

On to `Cc1c(CCNC(=O)c2ccc(C(F)(F)F)cc2)sc2nc(-c3ccc(F)cc3)nn12`, for which the potentiation was -2.3%.

As for `Cc1ccccc1OCCC(=O)OCC(=O)NC(C)c1ccccc1` (centres undefined), the potentiation is -0.3%.

Consider `Cc1nc(SCC(=O)N2CCN(c3ccccc3)CC2)[nH]c(=O)c1C`, for which the potentiation was 5.55%.

Turning to `Cn1c(=O)n(Cc2c(F)cccc2Cl)c(=O)c2c1nc1n2CCN1c1ccc(F)cc1`, the potentiation was -3.15%.
